Bioassay records: PubChem BioAssay, National Center for Advancing Translational Sciences (NCATS)
Pol eta inh-1: qHTS for Inhibitors of Polymerase Eta. AID 588591, 2011. Potency, µM (top dose mostly 114 µM), for the others: at the highest dose activity change, negative = inhibition, most hits filed as inhibitors. DNA polymerase eta (Homo sapiens), Q9Y253. recombinant Pol eta, fluorescent DNA replication assay. 390,000 compounds, 1.2% hits; note: potency is the fitted concentration of half-maximal effect; % is set by controls: 0 for no effect and ±100 for the full control effect
Target sequence (Q9Y253 whole entry, looked up): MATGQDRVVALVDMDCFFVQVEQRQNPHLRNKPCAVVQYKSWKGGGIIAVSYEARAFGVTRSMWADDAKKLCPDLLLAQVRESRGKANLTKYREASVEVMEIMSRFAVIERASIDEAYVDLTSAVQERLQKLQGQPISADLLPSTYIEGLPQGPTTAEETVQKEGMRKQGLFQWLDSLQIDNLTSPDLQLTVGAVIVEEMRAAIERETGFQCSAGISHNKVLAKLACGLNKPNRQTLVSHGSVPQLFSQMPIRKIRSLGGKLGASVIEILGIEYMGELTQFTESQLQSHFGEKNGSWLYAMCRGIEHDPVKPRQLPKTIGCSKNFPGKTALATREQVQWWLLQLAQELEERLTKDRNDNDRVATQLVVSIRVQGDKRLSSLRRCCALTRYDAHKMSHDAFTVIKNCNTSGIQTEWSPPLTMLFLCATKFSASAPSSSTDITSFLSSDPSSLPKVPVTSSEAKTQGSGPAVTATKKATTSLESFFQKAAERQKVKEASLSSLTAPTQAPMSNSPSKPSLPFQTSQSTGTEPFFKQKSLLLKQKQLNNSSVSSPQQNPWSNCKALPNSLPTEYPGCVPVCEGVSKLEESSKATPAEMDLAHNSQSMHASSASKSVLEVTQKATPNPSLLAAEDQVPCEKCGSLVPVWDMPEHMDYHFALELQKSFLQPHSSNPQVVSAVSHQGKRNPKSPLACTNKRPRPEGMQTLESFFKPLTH
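Fluorescent replication assay: 50 nM final substrate added after a 15 min room-temperature compound preincubation with 10 nM enzyme. Signal taken at 0 min and again at 10 min.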
POLB inh: qHTS Assay for Inhibitors of DNA Polymerase Beta | Pol beta primer extension/strand displacement, fluorescence kinetic | Potency, µM (highest dose often 114 µM), without a hit: top-dose activity change, negative = inhibition, most hits filed as inhibitors | 340,000 compounds, 1.3% hits; note: potency is the fitted concentration of half-maximal effect; % is set by controls: 0 for no effect and ±100 for the full control effect
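Pol beta (10 nM) and compounds were preincubated 15 min at room temperature, then 50 nM substrate (final) started primer extension/strand displacement. Reads were taken at 0 and 10 min; concentration-response data were fitted to a four-parameter Hill equation.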
WRN inhibitor: qHTS for Inhibitors of WRN Helicase | Bifunctional 3'-5' exonuclease/ATP-dependent helicase WRN (Homo sapiens), Q14191 | WRN helicase unwinding, fluorescent forked duplex, kinetic | Potency, µM (series often up to 114 µM), for the others: at the top dose activity change, negative = inhibition, hits mostly inhibitors | 360,000 compounds, 0.46% hits; note: potency is the fitted concentration of half-maximal effect; % is set by controls: 0 for no effect and ±100 for the full control effect; nearly all actives have a fitted effect of over 55% in size
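Kinetic fluorescence helicase assay: unwinding of a quenched forked DNA duplex (100 nM final) with 2 mM ATP final raises red fluorescence (525/598 nm). Compounds sat 15 min at room temperature with 20 nM WRN beforehand.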
FEN1 inhibitor: qHTS Assay for the Inhibitors of Human Flap endonuclease 1 (FEN1). P39748. Recombinant FEN1 flap cleavage, fluorescence, 15 min. Potency, µM (doses to about 114 µM), for the others: at the top dose activity change, negative = inhibition, actives largely listed as inhibitors. 390,000 compounds, 0.35% hits; note: potency is the fitted concentration of half-maximal effect; % is set by controls: 0 for no effect and ±100 for the full control effect; nearly all actives have a fitted effect of over 65% in size
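Enzyme 10 nM, 15 min RT preincubation with compound; start with substrate 50 nM final; reads at 0 and 15 min; qHTS titration, four-parameter Hill fit.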
POLK inh: qHTS for Inhibitors of Polymerase Kappa. DNA polymerase kappa (Homo sapiens), Q9UBT6. purified Pol kappa, fluorescent DNA synthesis assay, 10 min. Potency, µM (series often up to 107 µM), inactives show at the highest dose activity, negative = inhibition, hits mostly inhibitors. 400,000 compounds, 0.53% hits; note: potency is the fitted concentration of half-maximal effect; % is set by controls: 0 for no effect and ±100 for the full control effect
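10 nM Pol kappa was preincubated with compounds for 15 min at room temperature. Reaction started with 50 nM (final) substrate. Fluorescence read kinetically at 0 and 10 min.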
POLI inh: qHTS for Inhibitors of Polymerase Iota; Pol iota fluorescent replication assay, 10 min; Potency, µM (top dose mostly 115 µM), without a hit: top-dose activity, negative = inhibition, actives largely listed as inhibitors; 390,000 compounds, 1% hits; DNA polymerase iota (Homo sapiens), Q9UNA4; note: potency is the fitted concentration of half-maximal effect
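Fluorescent replication assay read twice, at 0 min and 10 min after adding 50 nM (final) substrate. Enzyme (10 nM) and compounds were first incubated 15 min at room temperature; enzyme-free buffer wells were negative controls.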
GALK inh confirm: Confirmation Assay for Inhibitors of Human Galactokinase (GALK). shares compounds with Pol eta inh-1. purified GALK, Kinase-Glo ATP depletion luminescence. Potency, µM (highest dose often 115 µM), without a hit: at the highest dose activity, negative = inhibition, hits mostly inhibitors. 150 compounds, 70% hits. AID 2015, 2009
Redox cycling: Confirmatory Assay for Inhibitors of Human Galactokinase (GALK): Phenol-HRP redox assay counterscreen; shares compounds with Pol eta inh-1; Phenol red-HRP H2O2 redox cycling, absorbance 600 nm; Potency, µM (highest dose often 115 µM), inactives show top-dose activity change, negative = H2O2 signal, hits mostly inhibitors; 150 compounds, 40% hits; AID 2035, 2009
HEK293 tox: Secondary Assay for Inhibitors of Human Galactokinase (GALK): HEK-293 Cell Viability Assay; 170 compounds, 10% hits; HEK-293 viability, ATP luminescence (CellTiter-Glo), 24/48 h; shares compounds with Pol eta inh-1; Potency, µM (doses to about 46.1 µM), for inactives: at the top dose activity change, negative = cytotoxicity, most hits filed as inhibitors; note: potency is the fitted concentration of half-maximal effect; % is set by controls: 0 for no effect and ±100 for the full control effect
Pol eta inh-2: qHTS for Inhibitors of Polymerase Eta: Confirmatory Assay for Cherry-picked Compounds; shares compounds with Pol eta inh-1; Pol eta primer extension, TAMRA/BHQ fluorescence, 10 min; Potency, µM, actives largely listed as inhibitors; 2,600 compounds, 64% hits; AID 720502, 2013; note: potency is the fitted concentration of half-maximal effect
* = called active by the depositor; [ ] = another dose, or the depositor's remark. Compounds with a hit are over-represented: about 2.4% of the library has one in this group of screens. Calls come from the whole dose curve; as a rule, active = well fitted curve in the direction sought with a large enough effect; inconclusive = small, poorly fitted or top-dose-only effect, or another doubt; inactive = no such curve, though single readings can be large; an effect the other way counts as inactive or inconclusive.

What do the screens show for `O=C(O)CN1C(=O)/C(=C/c2ccc(SCc3ccccc3)o2)SC1=S`?
Pol eta inh-1: 18µM*; POLB inh: 3.5µM*; WRN inhibitor: inconclusive; FEN1 inhibitor: -19%; POLK inh: 79µM*; POLI inh: inconclusive; Pol eta inh-2: 76*

What do the screens show for `NC(=O)COC(=O)c1ccc(S(=O)(=O)NCc2ccco2)cc1`?
Pol eta inh-1: 35µM*; POLB inh: inconclusive; WRN inhibitor: -28%; FEN1 inhibitor: 2%; POLK inh: inconclusive; POLI inh: 14µM*; Pol eta inh-2: inconclusive

Results for CC1=C(C(=O)Nc2cccnc2)C(c2cccc(F)c2)n2nc(SCc3ccccc3)nc2N1 (stereo not drawn) ?
Pol eta inh-1: -11%; POLB inh: 19%; FEN1 inhibitor: -3%; POLK inh: 8%; POLI inh: 12%

What do the screens show for `CC(=O)OCON[N+]([O-])=NC(C)C`?
FEN1 inhibitor: -14%; POLK inh: -11%; POLI inh: 24%

What do the screens show for `COc1cc(NC(=O)c2ccc3c(SCC(=O)O)c4c(nc3c2)CCC4)cc(OC)c1OC`?
Pol eta inh-1: 18µM*; POLB inh: -4%; WRN inhibitor: -17%[11.6 µM]; FEN1 inhibitor: 2%; POLK inh: inconclusive; POLI inh: inconclusive; Pol eta inh-2: 54*

Results for Cc1nn(Cc2ccc(Cl)cc2)c(C)c1NC(=O)c1cc(-c2ccco2)on1 ?
Pol eta inh-1: 6%; POLB inh: 1%; WRN inhibitor: -4%; FEN1 inhibitor: -12%; POLK inh: -30%; POLI inh: -22%

Results for COc1cccc(-c2ccc3ncnc(Nc4ccccc4)c3c2)c1 ?
POLK inh: 0%[60.1 µM]

What do the screens show for `O=C(O)c1ccc(CSc2n[nH]c(-c3ccco3)n2)cc1`?
Pol eta inh-1: 11µM*; POLB inh: inconclusive; WRN inhibitor: inconclusive; FEN1 inhibitor: inconclusive; POLK inh: 45µM*; POLI inh: 20µM*; Pol eta inh-2: inconclusive

Results for Cc1ccc(NC(=O)C(C)OC(=O)c2cc(=O)[nH]c3ccccc23)cc1S(=O)(=O)N1CCOCC1 (stereo not drawn) ?
Pol eta inh-1: 18µM*; WRN inhibitor: inconclusive; FEN1 inhibitor: -4%; POLK inh: 89µM*; POLI inh: 25µM*; Pol eta inh-2: inconclusive

How did COc1ccc2c([N+](=O)[O-])c(N3CCOCC3)[nH]c2c1 do in these assays?
Pol eta inh-1: -7%; WRN inhibitor: -7%

What do the screens show for `COc1cc(NC(=O)C2CCCN(S(=O)(=O)c3ccc4c(c3)CCCN4C(C)=O)C2)cc(OC)c1` (stereo not drawn)?
Pol eta inh-1: -10%; POLB inh: 3%; WRN inhibitor: -26%[57.1 µM]; FEN1 inhibitor: 6%; POLK inh: -15%; POLI inh: -2%

Results for CCN(CCCNC(=O)c1cc2c(Cl)nc3ccccc3c2s1)Cc1ccccc1 ?
Pol eta inh-1: -15%; POLB inh: 0%; FEN1 inhibitor: inconclusive; POLK inh: -3%; POLI inh: 11%

How did S=c1[nH]nc(Cc2sc(-c3ccccc3)nc2-c2ccccc2)o1 do in these assays?
Pol eta inh-1: -1%; POLB inh: 1%; WRN inhibitor: -16%; FEN1 inhibitor: 0%; POLK inh: -13%; POLI inh: -2%; GALK inh confirm: 33µM*; Redox cycling: -10%; HEK293 tox: -6%

Results for O=c1cnc2cnc(N3CCNCC3)nc2n1C1CC1 ?
POLK inh: 0%[60.1 µM]

What do the screens show for `O=C(NCCc1ccc(Cl)cc1)c1cc(-c2ccc(Cl)cc2)n[nH]1`?
Pol eta inh-1: 5%; POLB inh: 25%; FEN1 inhibitor: -1%; POLK inh: 7%; POLI inh: 15%

Results for CC1(C)CC(=O)C2=C(C1)NC(Nc1nc3ccccc3o1)=NC2c1ccccc1 (stereo not drawn) ?
FEN1 inhibitor: -6%; POLK inh: 0%; POLI inh: 14%; HEK293 tox: -11%

Results for COc1ccc(CNC(=O)CCS(=O)(=O)c2ccc(Br)cc2)cc1 ?
Pol eta inh-1: inconclusive; POLB inh: -30%; WRN inhibitor: -5%[11.6 µM]; FEN1 inhibitor: -4%; POLK inh: inconclusive; POLI inh: inconclusive; Pol eta inh-2: 76*

What do the screens show for `Cc1cccc(NC(=O)CSc2nc(N)cc(N)n2)c1`?
Pol eta inh-1: -14%; POLB inh: -1%; WRN inhibitor: 2%[57.1 µM]; FEN1 inhibitor: -3%; POLK inh: 0%; POLI inh: 30%
